Records with an inconclusive call do not appear. A call without a number means that no potency is given here. Activity calls are given as the source filed them. Unless noted, calls follow the shape of the full dose curve.
assay: qHTS assay to identify small molecule agonists of the hypoxia (HIF-1) signaling pathway - cell viability counter screen (AID 1224844); settings: HRE-bla ME-180 viability, CellTiter-Glo luminescence, 17 h; series mostly up to 76.8 µM; also: nearly all actives have a fitted effect of over 50% in size
Method in brief: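 HRE-bla ME-180 cells in medium with 0.5% dialyzed FBS were preincubated 5 hrs at 37C, exposed to compounds for 17 hrs, then viability was read as CellTiter-Glo luminescence after 30 min at room temperature, in the reporter wells.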
Potency is read from the fitted curve at half-maximal effect.

Row | Compound | Potency
1 | Cn1cc(C2=C(c3cn(C4CCN(Cc5ccccn5)CC4)c4ccccc34)C(=O)NC2=O)c2ccccc21 | inactive
2 | Nc1ccc([N+](=O)[O-])cc1Cl | inactive
3 | CC1(c2ccc(Oc3ccccc3)cc2)OC(=O)N(Nc2ccccc2)C1=O (centres undefined) | 22 µM (active)
4 | CN(C)[C@@H]1C(=O)C(C(N)=O)=C(O)[C@@]2(O)C(=O)C3=C(O)c4c(O)ccc(Cl)c4[C@@](C)(O)[C@H]3C[C@@H]12 | inactive

assay: qHTS assay to identify small molecule agonists of H2AX (AID 1224845; active = well fitted activation curve with a large enough effect in the signal ratio in the repeat runs, not every such curve was filed as active; the % refers to the signal ratio); settings: CHO-K1 phospho-H2AX Ser139 HTRF, 3 h; series mostly up to 154 µM
Method in brief: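 Wild-type CHO-K1 cells plated overnight, then exposed 3 hr at 37C to compounds at 15 concentrations (0.76% DMSO). Lysed, then HTRF anti-pH2AX(S139)-cryptate/anti-H2AX-d2 detection after 24 hr at room temperature; emissions 665 and 620 nm.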

Row | Compound | Potency
5 | Oc1ccc(C2(c3ccc(O)cc3)CCCCC2)cc1 | inactive
6 | C=CC(=O)OCCCCOC(=O)C=C | 101 µM (active)
7 | CC(C)OC(=S)S | 35.7 µM (active)
8 | CCCOCC(=Nc1ccc(Cl)cc1C(F)(F)F)n1ccnc1 | inactive
9 | C[C@]12CC[C@H](O)C[C@H]1CC[C@@H]1[C@@H]2C[C@@H](O)[C@]2(C)[C@@H](C3=CC(=O)OC3)CC[C@]12O | inactive
10 | CCOP(=O)(NC(C)C)Oc1ccc(SC)c(C)c1 (centres undefined) | inactive
11 | Oc1c(Cl)c(Cl)cc(Cl)c1Cl | inactive
12 | Cc1cc(C(C)(C)c2cc(C)c(O)c(C)c2)cc(C)c1O | inactive
13 | CSCCCN=C=S | inactive
14 | CCc1nn(C)c(C(=O)NCc2ccc(C(C)(C)C)cc2)c1Cl | inactive
15 | N#CCCC(Br)(C#N)CBr (centres undefined) | 35.7 µM (active)
16 | N#Cc1c(-c2ccc(Cl)cc2)[nH]c(C(F)(F)F)c1Br | inactive
17 | O=C(O)C1C2CCC(O2)C1C(=O)O (centres undefined) | 102 µM (active)
18 | CC(C)CC(C)(c1ccc(O)cc1)c1ccc(O)cc1 | inactive
19 | Oc1cc(Cl)c(Cl)c(Cl)c1 | inactive
20 | CC(C)N1C(=O)N(c2ccccc2)CSC1=NC(C)(C)C | inactive
21 | CC(=O)OC1(c2ccccc2)CCN(CCc2ccccc2)CC1 | inactive
22 | Cn1cc(C2=C(c3cn(C4CCN(Cc5ccccn5)CC4)c4ccccc34)C(=O)NC2=O)c2ccccc21 | inactive
23 | Nc1ccc([N+](=O)[O-])cc1Cl | inactive
24 | CN(C)[C@@H]1C(=O)C(C(N)=O)=C(O)[C@@]2(O)C(=O)C3=C(O)c4c(O)ccc(Cl)c4[C@@](C)(O)[C@H]3C[C@@H]12 | inactive

From PubChem BioAssay (Tox21)
